{
  "source": "paper PMC7862700",
  "about": "“An all-to-all approach to the identification of sequence-specific readers for epigenetic DNA modifications on cytosine”",
  "assay_in_all_cases": "DAPPL (digital affinity profiling via proximity ligation, sequencing); 10 mM Tris-HCl pH 7.5, 50 mM NaCl, 1 mM DTT, 4% glycerol, room temperature, 30 min; GST-TFs on glutathione beads, 16-mer random dsDNA library, 0.1% formaldehyde crosslink after washing; high values mean tight binding",
  "key": {"FEV": {"molecular_target": "T1, FEV (Homo sapiens, UniProt Q99581 1-238)", "T1 sequence": "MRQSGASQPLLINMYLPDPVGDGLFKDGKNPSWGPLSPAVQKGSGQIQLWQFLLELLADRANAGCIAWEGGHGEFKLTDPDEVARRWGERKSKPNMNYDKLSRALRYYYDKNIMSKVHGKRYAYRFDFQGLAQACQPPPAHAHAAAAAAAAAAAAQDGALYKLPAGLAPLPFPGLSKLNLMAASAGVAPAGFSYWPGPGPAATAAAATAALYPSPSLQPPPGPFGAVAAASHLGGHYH", "conditions": "protein: recombinant; tags: N-terminal GST; dsDNA, one strand shown", "procedure,_shortened": "(§1)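 After expression in yeast as GST fusions, human transcription factors were bound to glutathione beads, DNA-barcoded and mixed with a tag-only sample. The pools were incubated with 200 nmole of a 16-mer random double-stranded DNA library in Tris/NaCl/DTT/glycerol buffer (30 min, room temperature), washed and crosslinked with 0.1% formaldehyde. Proximity ligation with BsaI/T4 ligase ran for 1 h at 37 °C, before PCR amplification and sequencing on an Illumina NextSeq500. Binding signal is a hexamer's read frequency for a factor divided by its frequency for the tag-only sample.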"}, "ETV5": {"molecular_target": "ETV5 (Homo sapiens, UniProt P41161 1-510)", "sequence (P41161 whole entry)": "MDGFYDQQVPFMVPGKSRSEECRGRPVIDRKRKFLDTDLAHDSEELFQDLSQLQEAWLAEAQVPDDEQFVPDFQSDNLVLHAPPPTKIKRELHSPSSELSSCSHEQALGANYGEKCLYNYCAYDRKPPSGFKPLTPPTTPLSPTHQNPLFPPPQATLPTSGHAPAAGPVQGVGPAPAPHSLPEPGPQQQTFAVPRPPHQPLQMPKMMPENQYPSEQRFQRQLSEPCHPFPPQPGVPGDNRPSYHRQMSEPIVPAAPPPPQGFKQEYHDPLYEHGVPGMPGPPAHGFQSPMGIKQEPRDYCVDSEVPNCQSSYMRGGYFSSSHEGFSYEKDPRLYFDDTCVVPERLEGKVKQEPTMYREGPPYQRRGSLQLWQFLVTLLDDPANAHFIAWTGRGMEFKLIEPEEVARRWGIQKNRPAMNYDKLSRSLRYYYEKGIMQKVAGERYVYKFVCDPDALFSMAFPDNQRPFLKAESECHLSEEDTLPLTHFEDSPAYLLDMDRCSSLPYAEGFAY", "conditions": "protein: recombinant; tags: N-terminal GST; dsDNA, one strand shown", "procedure,_shortened": "as §1"}, "HSF1": {"molecular_target": "HSF1 (Homo sapiens, UniProt Q00613 1-529)", "sequence (Q00613 whole entry)": "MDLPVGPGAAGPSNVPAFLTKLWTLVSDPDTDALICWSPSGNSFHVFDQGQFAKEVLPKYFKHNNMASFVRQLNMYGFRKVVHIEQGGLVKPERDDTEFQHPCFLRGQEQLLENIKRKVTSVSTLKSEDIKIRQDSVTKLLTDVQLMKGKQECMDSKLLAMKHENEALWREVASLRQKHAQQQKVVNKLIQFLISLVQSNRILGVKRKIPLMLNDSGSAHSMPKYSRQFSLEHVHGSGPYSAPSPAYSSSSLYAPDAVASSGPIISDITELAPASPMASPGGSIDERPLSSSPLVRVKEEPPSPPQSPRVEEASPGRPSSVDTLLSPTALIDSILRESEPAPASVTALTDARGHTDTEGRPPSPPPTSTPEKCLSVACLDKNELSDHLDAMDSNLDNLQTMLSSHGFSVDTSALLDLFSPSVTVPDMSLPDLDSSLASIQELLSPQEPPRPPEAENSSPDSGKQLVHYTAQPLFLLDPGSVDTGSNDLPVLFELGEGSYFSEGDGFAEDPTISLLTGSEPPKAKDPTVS", "conditions": "protein: recombinant; tags: N-terminal GST; chain copies: 3; dsDNA, one strand shown", "procedure,_shortened": "as §1"}, "SPIC": {"molecular_target": "T2, SPIC (Homo sapiens, UniProt Q8N5J4 1-248)", "T2 sequence": "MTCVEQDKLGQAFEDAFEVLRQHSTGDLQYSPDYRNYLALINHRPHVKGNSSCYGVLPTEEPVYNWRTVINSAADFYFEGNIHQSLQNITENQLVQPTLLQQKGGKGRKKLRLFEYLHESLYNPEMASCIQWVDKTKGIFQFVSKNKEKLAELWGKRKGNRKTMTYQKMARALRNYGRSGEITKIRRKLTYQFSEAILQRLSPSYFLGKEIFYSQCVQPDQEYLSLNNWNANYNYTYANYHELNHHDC", "conditions": "protein: recombinant; tags: N-terminal GST; dsDNA, one strand shown", "procedure,_shortened": "as §1"}, "ELF4": {"molecular_target": "ELF4 (Homo sapiens, UniProt Q99607 1-663)", "sequence (Q99607 whole entry)": "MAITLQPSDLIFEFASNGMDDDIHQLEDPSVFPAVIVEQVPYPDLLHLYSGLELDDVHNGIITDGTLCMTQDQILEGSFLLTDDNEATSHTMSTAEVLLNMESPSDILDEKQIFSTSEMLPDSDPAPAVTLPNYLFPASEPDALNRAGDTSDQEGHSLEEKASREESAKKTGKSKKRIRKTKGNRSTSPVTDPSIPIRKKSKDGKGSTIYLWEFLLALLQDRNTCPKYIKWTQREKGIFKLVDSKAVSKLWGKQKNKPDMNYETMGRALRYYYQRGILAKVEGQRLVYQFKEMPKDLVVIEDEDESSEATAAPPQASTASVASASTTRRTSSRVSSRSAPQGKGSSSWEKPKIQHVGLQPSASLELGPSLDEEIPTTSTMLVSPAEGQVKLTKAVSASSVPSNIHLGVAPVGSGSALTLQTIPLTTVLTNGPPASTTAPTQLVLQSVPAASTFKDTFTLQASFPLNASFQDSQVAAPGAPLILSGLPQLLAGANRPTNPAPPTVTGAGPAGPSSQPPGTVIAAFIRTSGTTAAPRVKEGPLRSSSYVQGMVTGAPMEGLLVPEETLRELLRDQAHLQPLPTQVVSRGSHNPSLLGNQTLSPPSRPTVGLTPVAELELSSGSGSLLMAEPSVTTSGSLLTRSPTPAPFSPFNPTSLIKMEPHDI", "conditions": "protein: recombinant; tags: N-terminal GST; dsDNA, one strand shown", "procedure,_shortened": "as §1"}, "ELK4": {"molecular_target": "T3, ELK4 (Homo sapiens, UniProt P28324-2 1-405)", "T3 sequence": "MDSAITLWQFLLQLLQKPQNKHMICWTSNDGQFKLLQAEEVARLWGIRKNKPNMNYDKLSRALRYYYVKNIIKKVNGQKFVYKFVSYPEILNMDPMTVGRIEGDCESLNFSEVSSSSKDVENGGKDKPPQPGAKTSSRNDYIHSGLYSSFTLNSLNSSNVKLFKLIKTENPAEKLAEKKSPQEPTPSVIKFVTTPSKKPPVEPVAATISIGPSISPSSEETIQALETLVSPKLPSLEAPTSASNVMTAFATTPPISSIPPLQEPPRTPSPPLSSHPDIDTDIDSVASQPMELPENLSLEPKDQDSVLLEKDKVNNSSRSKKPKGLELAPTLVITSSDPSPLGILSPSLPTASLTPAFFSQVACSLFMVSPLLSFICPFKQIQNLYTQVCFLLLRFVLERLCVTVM", "conditions": "protein: recombinant; tags: N-terminal GST; dsDNA, one strand shown", "procedure,_shortened": "as §1"}, "ETV2": {"molecular_target": "T4, ETV2 (Homo sapiens, UniProt O00321 1-342)", "T4 sequence": "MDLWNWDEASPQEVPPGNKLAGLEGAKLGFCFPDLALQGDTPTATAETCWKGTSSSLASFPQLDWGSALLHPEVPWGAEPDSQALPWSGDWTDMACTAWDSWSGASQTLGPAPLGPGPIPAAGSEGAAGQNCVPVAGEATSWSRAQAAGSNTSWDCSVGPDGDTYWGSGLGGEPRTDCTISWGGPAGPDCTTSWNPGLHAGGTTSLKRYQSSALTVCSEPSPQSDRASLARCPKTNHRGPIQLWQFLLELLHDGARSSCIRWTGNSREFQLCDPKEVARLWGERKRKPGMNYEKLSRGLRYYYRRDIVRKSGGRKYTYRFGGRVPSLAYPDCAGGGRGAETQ", "conditions": "protein: recombinant; tags: N-terminal GST; dsDNA, one strand shown", "procedure,_shortened": "as §1"}, "ELF3": {"molecular_target": "T5, ELF3 (Homo sapiens, UniProt P78545 1-371)", "T5 sequence": "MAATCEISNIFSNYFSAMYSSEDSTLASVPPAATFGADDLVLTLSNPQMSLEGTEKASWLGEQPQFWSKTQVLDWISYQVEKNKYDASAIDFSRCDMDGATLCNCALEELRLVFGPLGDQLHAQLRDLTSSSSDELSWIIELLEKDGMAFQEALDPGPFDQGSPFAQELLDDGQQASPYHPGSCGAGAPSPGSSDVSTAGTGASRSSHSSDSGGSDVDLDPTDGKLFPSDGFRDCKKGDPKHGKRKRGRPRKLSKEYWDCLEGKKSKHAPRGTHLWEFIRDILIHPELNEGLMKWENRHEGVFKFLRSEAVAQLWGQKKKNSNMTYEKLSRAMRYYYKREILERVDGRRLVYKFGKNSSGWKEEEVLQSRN", "conditions": "protein: recombinant; tags: N-terminal GST; dsDNA, one strand shown", "procedure,_shortened": "as §1"}, "CRX": {"molecular_target": "CRX (Homo sapiens, UniProt O43186 1-299)", "sequence (O43186 whole entry)": "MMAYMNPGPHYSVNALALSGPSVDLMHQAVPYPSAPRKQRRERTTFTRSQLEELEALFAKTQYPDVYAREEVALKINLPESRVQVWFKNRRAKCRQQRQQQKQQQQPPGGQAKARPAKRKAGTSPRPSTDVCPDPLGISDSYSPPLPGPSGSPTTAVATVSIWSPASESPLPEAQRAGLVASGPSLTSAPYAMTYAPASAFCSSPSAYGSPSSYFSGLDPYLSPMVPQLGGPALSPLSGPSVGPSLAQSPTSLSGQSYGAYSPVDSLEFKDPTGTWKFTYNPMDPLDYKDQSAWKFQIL", "conditions": "protein: recombinant; tags: N-terminal GST; dsDNA, one strand shown", "procedure,_shortened": "as §1"}, "ETV1": {"molecular_target": "ETV1 (Homo sapiens, UniProt P50549 1-477)", "sequence (P50549 whole entry)": "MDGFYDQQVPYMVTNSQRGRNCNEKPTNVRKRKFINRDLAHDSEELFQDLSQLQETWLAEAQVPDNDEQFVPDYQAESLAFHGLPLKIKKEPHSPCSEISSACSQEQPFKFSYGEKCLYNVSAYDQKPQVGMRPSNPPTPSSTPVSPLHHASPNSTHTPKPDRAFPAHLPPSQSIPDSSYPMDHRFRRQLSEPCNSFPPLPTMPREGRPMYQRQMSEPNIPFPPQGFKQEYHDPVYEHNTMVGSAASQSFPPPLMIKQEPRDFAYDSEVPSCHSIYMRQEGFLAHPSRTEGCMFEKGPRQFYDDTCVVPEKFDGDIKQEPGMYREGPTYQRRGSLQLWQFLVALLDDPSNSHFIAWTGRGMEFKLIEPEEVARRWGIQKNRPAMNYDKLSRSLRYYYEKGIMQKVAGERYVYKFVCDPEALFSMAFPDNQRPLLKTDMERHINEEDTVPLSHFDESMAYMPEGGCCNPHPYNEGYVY", "conditions": "protein: recombinant; tags: N-terminal GST; dsDNA, one strand shown", "procedure,_shortened": "as §1"}},
  "data": [
    {"sequence": "GGCTCC", "values": [
      {"measurement": "binding signal", "setting": "FEV", "result": "1.35 fold enrichment (6-mer frequency, TF over GST control)"},
      {"measurement": "binding signal", "setting": "ETV5", "result": "1.37 fold enrichment (6-mer frequency, TF over GST control)"},
      {"measurement": "binding signal", "setting": "HSF1", "result": "1.13 fold enrichment (6-mer frequency, TF over GST control)"},
      {"measurement": "binding signal", "setting": "SPIC", "result": "1.16 fold enrichment (6-mer frequency, TF over GST control)"},
      {"measurement": "binding signal", "setting": "ELF4", "result": "1.24 fold enrichment (6-mer frequency, TF over GST control)"},
      {"measurement": "binding signal", "setting": "ELK4", "result": "1.29 fold enrichment (6-mer frequency, TF over GST control)"},
      {"measurement": "binding signal", "setting": "ETV2", "result": "1.43 fold enrichment (6-mer frequency, TF over GST control)"},
      {"measurement": "binding signal", "setting": "ELF3", "result": "1.32 fold enrichment (6-mer frequency, TF over GST control)"},
      {"measurement": "binding signal", "setting": "CRX", "result": "1.1 fold enrichment (6-mer frequency, TF over GST control)"},
      {"measurement": "binding signal", "setting": "ETV1", "result": "1.24 fold enrichment (6-mer frequency, TF over GST control)"}
    ]}
  ]
}
